Where “and” joins values, the source holds several entries; their conditions need not be identical. Equal entries are not always repeated. The panel holds about 83,000 compounds, 20% with a hit somewhere; the sample as a whole holds those more often.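 Cell lines were cultured in 96-well plates, exposed to a single compound concentration, and assessed for percent growth 48 hours later.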 Calls of active or inactive are those of the source. The calls were made as follows: active = growth percent below 10; inactive = the rest.
Tests used:
Test in all cases: NCI-60 one-dose screen, 48 h (100 = growth as untreated, 0 = no growth, -100 = all killed)
Settings in all cases: 10 µM unless noted
HCT-15 colon = test system: HCT-15 colon
HT29 colon = test system: HT29 colon
SNB-75 CNS = test system: SNB-75 CNS
U251 CNS = test system: U251 CNS
PC-3 prostate = test system: PC-3 prostate
SK-MEL-5 melanoma = test system: SK-MEL-5 melanoma
UACC-62 melanoma = test system: UACC-62 melanoma
LOX IMVI melanoma = test system: LOX IMVI melanoma
SK-MEL-28 melanoma = test system: SK-MEL-28 melanoma
SK-MEL-2 melanoma = test system: SK-MEL-2 melanoma
EKVX NSCLC = test system: EKVX NSCLC
UO-31 renal = test system: UO-31 renal
TK-10 renal = test system: TK-10 renal
ACHN renal = test system: ACHN renal
CAKI-1 renal = test system: CAKI-1 renal
A498 renal = test system: A498 renal
CCRF-CEM leukemia = test system: CCRF-CEM leukemia
MOLT-4 leukemia = test system: MOLT-4 leukemia
SN12C renal = test system: SN12C renal
SNB-19 CNS = test system: SNB-19 CNS

Measured: growth

C#CCN(C)Cc1ccccc1
inactive: HCT-15 colon 104% and 103% | HT29 colon 108% and 113% | SNB-75 CNS 106% and 115% | U251 CNS 105% and 101% | PC-3 prostate 100% and 105% | SK-MEL-5 melanoma 102% and 106% | UACC-62 melanoma 92.3% | LOX IMVI melanoma 96.9% and 102% | SK-MEL-28 melanoma 111% and 114% | SK-MEL-2 melanoma 97.5% and 104% | EKVX NSCLC 104% and 95.2% | UO-31 renal 87.2% and 93.2% | TK-10 renal 101% and 231% | ACHN renal 97.5% and 105% | CAKI-1 renal 99% and 69.1% | A498 renal 126% and 96.3% | CCRF-CEM leukemia 95.2% and 131% | MOLT-4 leukemia 106% and 101%

Cc1c(Cl)cccc1NCN1C(=O)c2ccccc2C1=O
inactive: HCT-15 colon 98.4% | HT29 colon 104% | SNB-75 CNS 94.4% | U251 CNS 95.5% | SK-MEL-5 melanoma 99.5% | UACC-62 melanoma 114% | LOX IMVI melanoma 97% | SK-MEL-28 melanoma 112% | SK-MEL-2 melanoma 103% | SN12C renal 112% | UO-31 renal 82.8% | TK-10 renal 114% | ACHN renal 105% | CAKI-1 renal 94.4% | A498 renal 101% | CCRF-CEM leukemia 105%

COc1ccccc1/C=N\N=C(N/N=C/c1ccccc1OC)N/N=C/c1ccccc1OC
31.1% (inactive) and 8.9% (active): MOLT-4 leukemia
50.4% (inactive) and -10.3% (active): UO-31 renal
69.8% (inactive) and -91.3% (active): SK-MEL-5 melanoma
inactive: HCT-15 colon 55.9% and 32.1% | HT29 colon 23.7% and 12.9% | SNB-19 CNS 59% and 23.7% | U251 CNS 39.3% and 15.3% | PC-3 prostate 41.2% and 19.7% | UACC-62 melanoma 55.5% and 19.7% | LOX IMVI melanoma 28.6% | SK-MEL-28 melanoma 78.8% and 64.5% | SK-MEL-2 melanoma 47.5% and 31.8% | EKVX NSCLC 74.4% and 48.3% | SN12C renal 77.2% and 28.4% | TK-10 renal 110% and 57.7% | ACHN renal 63.8% and 40.6% | CAKI-1 renal 43.6% and 33.7% | A498 renal 100% and 72.2% | CCRF-CEM leukemia 39.9% and 23.4%

CCOC(=O)c1c(C)oc(C)c(C(=O)OCC)c1=O
inactive: HCT-15 colon 106% and 102% | HT29 colon 105% and 106% | SNB-19 CNS 102% and 90.2% | U251 CNS 111% and 101% | PC-3 prostate 94.1% and 88.6% | SK-MEL-5 melanoma 111% and 104% | UACC-62 melanoma 111% and 96.6% | LOX IMVI melanoma 103% and 97.3% | SK-MEL-28 melanoma 109% and 112% | SK-MEL-2 melanoma 111% and 112% | EKVX NSCLC 128% and 104% | SN12C renal 113% and 97.9% | UO-31 renal 96.6% and 86.9% | TK-10 renal 98.1% and 106% | ACHN renal 102% and 105% | CAKI-1 renal 103% and 95.4% | A498 renal 113% and 117% | CCRF-CEM leukemia 96% and 108% | MOLT-4 leukemia 150% and 80.2%

Nc1ccc(N=Nc2ccc(S(=O)(=O)O)cc2)cc1S(=O)(=O)O
inactive: HCT-15 colon 102% and 96.7% | HT29 colon 118% and 96.2% | SNB-19 CNS 96.5% | U251 CNS 99.6% and 95.5% | PC-3 prostate 92.2% and 74% | SK-MEL-5 melanoma 111% and 103% | UACC-62 melanoma 104% and 94.8% | LOX IMVI melanoma 93.7% and 92.1% | SK-MEL-28 melanoma 109% and 104% | SK-MEL-2 melanoma 98.7% and 82.5% | EKVX NSCLC 96.3% and 109% | SN12C renal 105% and 96.1% | UO-31 renal 81.4% and 93.4% | TK-10 renal 115% and 97.6% | CAKI-1 renal 79.6% and 88.4% | A498 renal 102% and 111% | CCRF-CEM leukemia 83.6% and 46.6%

O=C(/C=C\c1ccnc2ccccc12)c1ccc([N+](=O)[O-])cc1
70.3% (inactive) and 3.25% (active): HT29 colon
52.1% (inactive) and 9.87% (active): LOX IMVI melanoma
inactive: HCT-15 colon 87.9% and 69.7% | SNB-75 CNS 110% and 86.5% | U251 CNS 95.3% and 79.6% | PC-3 prostate 93.8% and 74.7% | SK-MEL-5 melanoma 67.4% and 53.8% | UACC-62 melanoma 82.6% and 70.7% | SK-MEL-28 melanoma 104% and 92.1% | SK-MEL-2 melanoma 83.4% and 93.8% | EKVX NSCLC 75.3% | UO-31 renal 61.6% and 49.7% | TK-10 renal 81.3% and 86.9% | ACHN renal 75.2% and 70.6% | CAKI-1 renal 89.8% and 70.3% | A498 renal 109% and 55.2% | CCRF-CEM leukemia 67.9% and 28.6% | MOLT-4 leukemia 63.1% and 49.3%

CO/N=C/C=C\C(=O)N/C=C/C[C@H]1/C=C/[C@H](O)/C=C\C=C\c2cccc(O)c2C(=O)O1
14.2% (inactive) and -7.71% (active): UO-31 renal
active: HT29 colon 9.82% and 7.92% | SK-MEL-5 melanoma -70.6% and -68.6% | UACC-62 melanoma -1.1% and -43.6% | LOX IMVI melanoma -45.7% and -73.7% | SK-MEL-2 melanoma 5.72% and -20.7% | CAKI-1 renal 9.88% and 2.94%
inactive: HCT-15 colon 11.9% and 16.7% | SNB-19 CNS 68.3% and 56.7% | U251 CNS 33.3% and 32.2% | PC-3 prostate 37.5% and 25.3% | SK-MEL-28 melanoma 32.1% | EKVX NSCLC 35.1% and 47.9% | SN12C renal 48.5% and 40.9% | TK-10 renal 53.9% and 52% | ACHN renal 31.1% and 22.4% | A498 renal 44.1% and 10.3% | CCRF-CEM leukemia 33% and 32.7% | MOLT-4 leukemia 27.7% and 14.6%

Nc1ccccc1Nc1ccccc1
inactive: HCT-15 colon 86.8% and 83.1% | HT29 colon 118% and 97.4% | SNB-19 CNS 97.9% and 105% | U251 CNS 89.3% and 86.7% | PC-3 prostate 87.6% and 91.7% | SK-MEL-5 melanoma 89.5% and 94.7% | UACC-62 melanoma 98.8% and 99.3% | LOX IMVI melanoma 85.1% and 87% | SK-MEL-28 melanoma 109% and 101% | SK-MEL-2 melanoma 133% and 78.1% | EKVX NSCLC 96.4% | SN12C renal 70% and 72.6% | UO-31 renal 45.3% and 49.6% | TK-10 renal 111% and 88.4% | ACHN renal 85.5% and 75.2% | CAKI-1 renal 73.3% | A498 renal 105% | CCRF-CEM leukemia 31.8% and 25.3% | MOLT-4 leukemia 53.5% and 88.3%

COc1ccc(-c2ncnc3c2ncn3C/C=C/CCl)cc1
inactive: HCT-15 colon 61% and 81.2% | HT29 colon 84.6% and 84.3% | SNB-19 CNS 87.8% and 78.5% | U251 CNS 64.2% and 77.3% | PC-3 prostate 83.8% and 87% | SK-MEL-5 melanoma 85.7% and 82.4% | UACC-62 melanoma 76.6% and 74% | LOX IMVI melanoma 54.2% and 70.1% | SK-MEL-28 melanoma 98.4% and 98.9% | SK-MEL-2 melanoma 68.6% and 59.2% | EKVX NSCLC 108% and 106% | SN12C renal 83.6% and 79.6% | UO-31 renal 60.3% and 85.8% | TK-10 renal 86.3% and 95.3% | ACHN renal 59.4% and 79.3% | CAKI-1 renal 70.8% and 90.8% | A498 renal 68.4% and 85.6% | CCRF-CEM leukemia 63.2% and 56.7% | MOLT-4 leukemia 48.9%

From PubChem BioAssay (NCI)
